Assay results: the supplement of paper PMC8387472
± gives the standard deviation of the averaged measurements.

test system: mESC LDLR-Dup GFP reporter (SpCas9 MH-deletion repair); assay: fraction of GFP+ cells relative to DMSO control (fold change); higher = more MH-deletion repair to in-frame LDLR (or more editing); conditions: 2 µM; 7 days post-transfection

Structure (SMILES)	fraction of GFP+ cells
Cc1ccc(C(=O)OCc2ccc([C@@H](CN)C(=O)Nc3ccc4cnccc4c3)cc2)c(C)c1	1.71 ± 0.5
COc1cc(OCc2cccc(-c3ccccc3)c2C)cc(OC)c1CN1CCCC[C@H]1C(=O)O [pd-1/pd-l1 inhibitor 1]	0.898 ± 0.35
O=C(Nc1ccccc1-c1cn2c(CN3CC[C@@H](O)C3)csc2n1)c1ccc2ccccc2c1	1.45 ± 0.4
CN(C)CCCCC(=O)Nc1ccc(NC(=S)NC(=O)c2ccc(C(C)(C)C)cc2)cc1 [Tenovin-6]	0.625 ± 0.2
Cn1cc(-c2ccc3c(c2)CCN3C(=O)Cc2cccc(C(F)(F)F)c2)c2c(N)ncnc21	0.644 ± 0.25
CN(CCOc1ccc(CC2SC(=O)NC2=O)cc1)c1ccccn1 (configuration not stated) [Rosiglitazone]	1.48 ± 0.26
Nc1nc(N)c(N=O)c(OCC2CCCCC2)n1	0.999 ± 0.11
CC(C)(Oc1ccc(C2CC2(Cl)Cl)cc1)C(=O)O (configuration not stated) [Ciprofibrate]	1.74 ± 0.1
Cc1cc(O)c2c(c1)C(=O)c1cc(O)cc(O)c1C2=O [Emodin]	1.12 ± 0.16
Cc1cc(Cl)ccc1OCCCC(=O)NO [Droxinostat]	0.706 ± 0.06
CCCC(CCC)C(=O)O [valproic acid]	0.696 ± 0.13
C#Cc1cccc(Nc2ncnc3cc(OC)c(OCCCCCCC(=O)NO)cc23)c1	0.66 ± 0.054
Nc1ncnc2c1ncn2[C@@H]1O[C@H](CO)[C@@H](O)[C@H]1O [Adenosine]	1.04 ± 0.13
C=C1CC[C@H](O)C/C1=C/C=C1\CCC[C@]2(C)[C@@H]([C@H](C)/C=C/[C@H](C)C(C)C)CC[C@@H]12 [Vitamin D2]	1.43 ± 0.26
O=C(O)COc1ccc(Br)cc1C=C1SC(=S)N(Cc2cccnc2)C1=O [Skp2 inhibitor C1 (SKPin C1)]	0.783 ± 0.085
CC(C)(O)[C@@H]1CC[C@](C)([C@H]2[C@@H](O)C[C@@]3(C)[C@@H]4C[C@H](O)[C@H]5C(C)(C)[C@@H](O)CC[C@@]56C[C@@]46CC[C@]23C)O1 [Cycloastragenol]	0.966 ± 0.08
CCN1C(=O)CNc2ncc(-c3ccc(-c4nc[nH]n4)nc3C)nc21	0.696 ± 0.12
NC(=O)c1ccc(I)c([N+](=O)[O-])c1 [Iniparib (BSI-201)]	1.03 ± 0.039
O=C(O)c1cn(C2CC2)c2cc(N3CCNCC3)c(F)cc2c1=O [Ciprofloxacin]	1.01 ± 0.28
CN(C)Cc1ccc(-c2nc3cccc4c3n2CCNC4=O)cc1	0.517 ± 0.015
COc1cc2c(c(OC)c1OC)-c1c(cc3c(c1OC)OCO3)CC(C)C(C)C2 (configuration not stated) [Schisandrin B (Sch B)]	1.02 ± 0.2
C[C@H]1COc2c(N3CCN(C)CC3)c(F)cc3c(=O)c(C(=O)O)cn1c23 [Levofloxacin hydrate]	0.935 ± 0.12
Cc1nc(N)sc1-c1ccnc(Nc2ccc(N3CCOCC3)cc2)n1	0.334 ± 0.28
O=c1[nH]c(=O)n(C2CCCO2)cc1F (configuration not stated)	1.06 ± 0.28
O=c1cc(N2CCOCC2)oc2c1ccc1ccccc12	0.548 ± 0.39
C=CC(=O)N1C/C(=C\c2ccc([N+](=O)[O-])cc2)C(=O)/C(=C/c2ccc([N+](=O)[O-])cc2)C1	0.723 ± 0.13
COc1ccc(-c2oc3c(CC=C(C)C)c(O[C@@H]4O[C@H](CO)[C@@H](O)[C@H](O)[C@H]4O)cc(O)c3c(=O)c2O[C@@H]2O[C@@H](C)[C@H](O)[C@@H](O)[C@H]2O)cc1 [Icariin]	1.26 ± 0.2
